Reference: PubChem BioAssay AID493216 (National Center for Advancing Translational Sciences (NCATS), 2011)
Activity calls are given as the source filed them. Calls come from the whole dose curve.

The compounds below were run against Polyunsaturated fatty acid lipoxygenase ALOX12 (Homo sapiens) (UniProt P18054) (assay: Inhibitors of 12-hLO (12-human lipoxygenase): Cuvette-Based Hit Assay for Validation of Followup Compounds). Details: purified 12-hLO, cuvette absorbance 234 nm.
Method: The enzyme activity of 12-hLO was determined by a direct measurement of product formation by monitoring the absorbance at 234 nm in a 2 mL cuvette. IC50 values of inhibitors were obtained by measuring the enzymatic rate at a variety of concentrations (Carroll et al, Segraves et al). This assay was used to validate actives or inconclusive putative inhibitors identified in the primary screen (see related BioAssay AIDs). Assay Provider: Holman, T.R., University of California, Santa Cruz Screening Center PI: Austin, Christopher P. Screening Center: NIH Chemical Genomics Center
For control experiments, 2 mL of substrate buffer (10 uM arachidonic acid / 25 mM HEPES / 0.01% (v/v) Triton X-100, pH 8.0) was aliquoted in a cuvette with a magnetic stir bar. After equilibrium was ensured, an aliquot of inhibitor solvent was added (DMSO), and equilibrium was once again assured. The reaction was started by adding enzyme to the cuvette and the reaction was followed until completed. The inhibition experiments were performed as above, except the actual inhibitory compound was added instead of vehicle. To achieve an IC50, typically 5 concentrations of the inhibitor were studied. If the inhibitor concentration was constant, then five different reaction volumes were used. Step \ Parameter \ Value \ Description 1; UV-Vis; 234 nm; Equilibration 2; Reagent; 2 mL; Substrate buffer 3; UV-Vis; 234 nm; Equilibration 4; Reagent; varies; Compound 5; UV-Vis; 234 nm; Equilibration 6; Reagent; 50-200 nM; Enzyme 12-hLO 7; UV-Vis; 234 nm; Enzymatic reaction Step \ Notes 1; Blank cuvette to air. 2; 10 uM AA, 25 mM HEPES, 0.01% Triton X-100, pH 8. 3; No change in absorbance ensured. 4; Compound vehicle or compound in various concentrations depending on potency. 5; No change in absorbance ensured. 6; Enzyme concentration to achieve reaction rate between 0.02 and 0.04 AU/s. 7; Enzymatic reaction visualized until completion.

Chain of Polyunsaturated fatty acid lipoxygenase ALOX12 (Homo sapiens) (P18054 whole entry, looked up): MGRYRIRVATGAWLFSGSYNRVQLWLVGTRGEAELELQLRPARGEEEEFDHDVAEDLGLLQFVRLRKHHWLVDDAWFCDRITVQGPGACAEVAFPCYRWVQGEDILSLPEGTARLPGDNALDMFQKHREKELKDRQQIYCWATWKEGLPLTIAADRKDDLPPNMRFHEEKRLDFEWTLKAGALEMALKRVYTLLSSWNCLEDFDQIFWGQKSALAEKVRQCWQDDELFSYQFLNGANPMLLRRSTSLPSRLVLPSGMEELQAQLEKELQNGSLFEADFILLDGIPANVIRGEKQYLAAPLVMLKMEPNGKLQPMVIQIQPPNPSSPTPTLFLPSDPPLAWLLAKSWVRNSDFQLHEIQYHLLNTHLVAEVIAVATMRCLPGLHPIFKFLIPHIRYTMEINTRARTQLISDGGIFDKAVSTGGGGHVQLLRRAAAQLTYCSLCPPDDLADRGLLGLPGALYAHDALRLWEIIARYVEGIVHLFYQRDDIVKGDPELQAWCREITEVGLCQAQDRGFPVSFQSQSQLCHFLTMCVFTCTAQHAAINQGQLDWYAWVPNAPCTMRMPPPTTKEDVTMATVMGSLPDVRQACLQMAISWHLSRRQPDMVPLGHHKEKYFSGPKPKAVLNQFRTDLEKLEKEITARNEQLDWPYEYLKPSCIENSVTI

SMILES | Potency
CC(Oc1ccc(Cl)cc1Cl)C(=O)NC1=NN(c2ccccc2)C(=O)C1 (stereo not given) | 15.5 µM (active)
CCOC(=O)Cc1cc(=O)n(-c2nc3ccccc3s2)[nH]1 | 22.4 µM (active)
COc1ccc(NC2=NCC(Cc3ccc(Br)cc3)S2)cc1 (stereo not given) | 36.6 µM (active)
Cc1nc(N)sc1-c1csc(N(C)c2ccc(O)cc2)n1 | 15.6 µM (active)
Cc1cc(C)c2cc(CN(Cc3nnnn3C3CCCCC3)CC3CCCO3)c(=O)[nH]c2c1 (stereo not given) | 26.9 µM (active)
O=C(Nc1nnc(-c2ccccn2)o1)c1ccc(Br)cc1 | 3.26 µM (active)
COc1cc(CNc2ccc(O)cc2)cc(Br)c1OCc1ccccc1F | 24.1 µM (active)
CCc1cc(-c2n[nH]c(C)c2Oc2ccc(C(C)C)cc2)c(O)cc1O | 20.2 µM (active)
Cc1ccc(NC(=O)Nc2cccs2)c(Cl)c1 | 22.4 µM (active)
Cc1ccc(C(=O)Nc2nnc(-c3ccco3)o2)cc1 | 6.52 µM (active)
COc1ccc(-c2n[nH]c(C)c2-c2ccc(Cl)cc2)c(O)c1 | 19.4 µM (active)
COc1ccc(-c2n[nH]c(C(F)(F)F)c2-c2cc3ccccc3o2)c(O)c1 | 21 µM (active)
CC1=NN(c2ccc(Cl)cc2)C(=O)C1C(c1ccccc1O)c1c(C)[nH]n(-c2ccc(Cl)cc2)c1=O (stereo not given) | 18.9 µM (active)
c1ccc(-c2nc(NCc3cccnc3)c3oc4ccccc4c3n2)cc1 | 14 µM (active)
COc1cc(CNc2ccc(N3CCCC3)cc2)ccc1OCc1ccccc1 | 25 µM (active)
Cc1cc(Cl)cc(Cl)c1OCC(=O)NCc1ccco1 | 20.4 µM (active)
Cc1ccc(C(=O)/C=C/c2c[nH]c3ccccc23)cc1 | 34.6 µM (active)
COc1ccc2nc(NC(=O)c3cccc(OCc4c(C)noc4C)c3)sc2c1 | 36.7 µM (active)
Cc1[nH]nc(-c2ccc(O)cc2O)c1Oc1ccccc1 | 27 µM (active)
O=S(=O)(Nc1ccc(O)c(Sc2nc3ccccc3s2)c1)c1ccc(Cl)cc1 | 8.77 µM (active)

SMILES | Potency
COc1ccc(Cc2nc(C(=O)Nc3ccc(OC)cc3)cs2)cc1 | 35.8 µM (active)
Oc1ccc(Cl)cc1-c1cc(-c2ccco2)[nH]n1 | 21.5 µM (active)
O=C(Nc1nnc(C2=COCCO2)o1)c1ccc(Cl)cc1 | 7.14 µM (active)
CSCCC(NC(=O)c1ccc(Cl)cc1)C(=O)OCC(=O)Nc1ccc(C#N)cc1 (stereo not given) | 18.3 µM (active)
Oc1ccc(C2=Nn3c(nnc3-c3ccco3)SC2)cc1O | 33.3 µM (active)
CC1=NN(c2ccc(Cl)cc2)C(=O)C1C(c1cccc(O)c1)c1c(C)[nH]n(-c2ccc(Cl)cc2)c1=O (stereo not given) | 7.55 µM (active)
O=C(/C=C/c1ccc(O)c(O)c1)c1ccc(S(=O)(=O)N2CCCCCC2)cc1 | 27.2 µM (active)
CN(C)c1nccc(N(Cc2ccccc2)Cc2ccccc2)c1C#N | 15.7 µM (active)
Cc1ccc(S(=O)(=O)Nc2ccc(NC(=O)Nc3cccc(C(F)(F)F)c3)cc2)cc1 | 35 µM (active)
Cc1ccc(C(=O)Nc2nnc(-c3ccco3)o2)cc1C | 15.7 µM (active)
CCCOC(=O)c1ccc(Oc2cn[nH]c2-c2ccc(OC)cc2O)cc1 | 26.8 µM (active)
Oc1ccccc1-c1cc(-c2ccc3c(c2)OCCO3)n[nH]1 | 31.3 µM (active)
Cc1oc2c(O)c(O)ccc2c(=O)c1-c1cnn(-c2ccccc2)c1 | 15.5 µM (active)
COc1ccc(C(Nc2ccccn2)c2c(NC(=O)c3ccco3)sc(C)c2C)cc1 (stereo not given) | 23.2 µM (active)
N#CC1=C(N)Oc2n[nH]c(-c3cccs3)c2C1C1CCCCC1 (stereo not given) | 7.69 µM (active)
Oc1ccc(-c2csc(-c3ccccc3)n2)cc1O | 0.94 µM (active)
CCOc1ccc(-c2[nH]ncc2Oc2cccc(OC)c2)c(O)c1 | 28.1 µM (active)
CCc1ccc(S(=O)(=O)/N=C2/C=C(Sc3ncn[nH]3)C(=O)c3ccccc32)cc1 | 23.2 µM (active)
CCc1cc(-c2[nH]ncc2-c2ccc3c(c2)OCO3)c(O)cc1O | 22.2 µM (active)
Oc1ccccc1-c1cc(-c2ccccc2Cl)[nH]n1 | 16 µM (active)
